In all, about 4,600 compounds went through this assay and about 2,900 (63%) were called active. So high a share suggests a set chosen from earlier hits. Only a sample is shown. Unmarked numbers belong to inactive results.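 The calls were made as follows: active = inhibition of yeast growth at or above a set limit in either of two replicates at 10 µM; inactive = the rest.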
Assay: growth inhibitors of wild-type TIM10 yeast, confirmation, counter-screen for tim10-1 synthetic lethality project, single concentration, luminescence, S. cerevisiae (AID 463215);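 also: isogenic wild-type TIM10 control yeast grown in succinate dextrose medium; 0% = yeast with DMSO and 100% = medium wells lacking yeast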
Conditions: S. cerevisiae tim10 strain growth, BacTiter-Glo luminescence, 24 h; at 10 µM; hits give high values

For `COc1ccc(Oc2cn[nH]c2-c2ccc(OC)cc2O)cc1`, which inhibition is on record?
Its inhibition is 31% (active).

Which inhibition does the source give for `CN1CCN(c2ccccc2NC(=O)COc2ccc(C3CCCCC3)cc2)CC1` here?
Its inhibition is 30.4% (active).

With `Cc1nnnn1/C(=C\c1ccccc1)C(=O)OCC(=O)N1CC2(C)CC1CC(C)(C)C2` (configuration not stated) as the compound, how does the inhibition read?
Its inhibition is 50.7% (active).

With `CCCc1[nH]nc2c1C(c1ccc(Br)s1)C(C#N)=C(N)O2` (configuration not stated) as the compound, how does the inhibition read?
Its inhibition is 73.4% (active).

With `CCN(CC)c1ccc(/C=N/NC(=O)c2cnccn2)c(O)c1` as the compound, how does the inhibition read?
The inhibition was 41.4% (active).

Which inhibition does the source give for `CCN1/C(=C\c2ccc3ccccc3[n+]2CC)Sc2cc(C)ccc21` here?
The inhibition was 78.1% (active).

Which inhibition does the source give for `N/C(=N\OC(=O)Cc1ccccc1[N+](=O)[O-])c1ccc(Br)cc1` here?
The inhibition was 53% (active).

Which inhibition does the source give for `O=C(Nc1ccc(Br)cn1)c1ccc([N+](=O)[O-])o1` here?
The inhibition was 46.5% (active).

Which inhibition does the source give for `Cc1nn(Cc2ccc(Cl)c(Cl)c2)c(C)c1NC(=O)c1cc(C2CC2)on1` here?
The inhibition was 33.2% (active).

Which inhibition does the source give for `CCOc1ccccc1/C=c1\sc2nc(-c3ccco3)nn2c1=O` here?
Its inhibition is 48.9% (active).

With `S=C(NCc1ccc(Cl)cc1)NC12CC3CC(CC(C3)C1)C2` as the compound, how does the inhibition read?
The inhibition was 23.8%.

With `COc1ccc(N2C(=O)CC(Sc3n[nH]c(-c4ccc(C)cc4)n3)C2=O)cc1` (configuration not stated) as the compound, how does the inhibition read?
The inhibition was 13.8%.

With `COc1cc(Br)cc(/C=N/c2ncn[nH]2)c1O` as the compound, how does the inhibition read?
Its inhibition is 35% (active).

For `COc1ccc(C(=O)Nc2ccccc2C(=O)N/N=C/c2ccccc2OC)cc1`, which inhibition is on record?
Its inhibition is 43.1% (active).

Which inhibition does the source give for `CC(C)Oc1c(Br)cc(Br)cc1/C=N/NC(N)=S` here?
Its inhibition is 23.6%.

For `COc1ccc(-c2cc(-c3ccc(N)cc3)nc(N)c2C#N)cc1OC`, which inhibition is on record?
Its inhibition is 33.8% (active).

With `O=c1oc(-c2ccccc2NS(=O)(=O)c2ccc(Cl)cc2)nc2ccccc12` as the compound, how does the inhibition read?
Its inhibition is 41.5% (active).

For `CC(=O)N1C(C)c2ccccc2C(C)(C)CC12CCCCC2` (configuration not stated), which inhibition is on record?
The inhibition was -16%.

With `CS(=O)(=O)c1sc2nc(-c3ccccc3)cc(-c3ccccc3)c2c1N` as the compound, how does the inhibition read?
The inhibition was -14.8%.

Which inhibition does the source give for `O=C(COC(=O)c1ccc([N+](=O)[O-])o1)NC12CC3CC(CC(C3)C1)C2` here?
The inhibition was 44.8% (active).

For `Nc1cccc(-c2cc(-c3ccccc3)nc(-c3cccc(N)c3)n2)c1`, which inhibition is on record?
Its inhibition is 36.6% (active).

Which inhibition does the source give for `FC(F)(F)c1cccc(NC(=S)Nc2cccc(Cl)c2)c1` here?
Its inhibition is 26.8%.

Which inhibition does the source give for `COc1cccc(CNc2nc(C(F)(F)F)nc3ccccc23)c1` here?
The inhibition was 27.1%.

With `c1ccc(-c2nc(NCc3ccco3)c3ccccc3n2)cc1` as the compound, how does the inhibition read?
The inhibition was 34% (active).

For `N/C(Cc1ccc([N+](=O)[O-])cc1)=N\OC(=O)C1CCCCC1`, which inhibition is on record?
The inhibition was 49.2% (active).

With `O=C(NCCN1C(=O)S/C(=C\c2cccnc2)C1=O)c1cccc(OC(F)F)c1` as the compound, how does the inhibition read?
The inhibition was -9.15%.

For `CCSC1=C(C#N)C(=O)n2c1cc1c2CCCC1`, which inhibition is on record?
The inhibition was 56.2% (active).

Which inhibition does the source give for `O=C(CC(O)(C(F)(F)F)C(F)(F)F)Nc1ccc(Cl)c(Cl)c1` here?
Its inhibition is 92.4% (active).

For `COCCNC(=O)/C(C#N)=C/c1cccc(OCc2ccccc2)c1`, which inhibition is on record?
The inhibition was 69.5% (active).

With `CC[C@@H]1Cc2cc(O)ccc2C2=C1c1ccc(O)cc1C[C@H]2CC` as the compound, how does the inhibition read?
Its inhibition is 66.3% (active).

Which inhibition does the source give for `c1ccc(-c2nccc(-c3ccc(-n4cnc5ccccc54)cc3)n2)nc1` here?
The inhibition was -3.75%.

Which inhibition does the source give for `CC(C)(C)C(=O)c1cnc(Nc2ccccc2)s1` here?
Its inhibition is 21.1%.

Which inhibition does the source give for `COc1ccc(/C(N)=N/OC(=O)CCCc2ccccc2)cc1` here?
Its inhibition is 39.8% (active).

With `CC1CCCC(C)N1C(=O)CN1CCN(c2nc(-c3ccc(F)cc3)cs2)CC1` (configuration not stated) as the compound, how does the inhibition read?
Its inhibition is 39.2% (active).

For `O=C1c2ccccc2C(=O)c2c1cccc2N1CCN(Cc2ccccc2)CC1`, which inhibition is on record?
Its inhibition is 34.2% (active).

With `CC1CCC2CCCCC2N1C(=O)c1cc([N+](=O)[O-])cc([N+](=O)[O-])c1` (configuration not stated) as the compound, how does the inhibition read?
The inhibition was 33% (active).

With `O=c1oc2ccccc2cc1-c1csc(Nc2ccc(O)cc2)n1` as the compound, how does the inhibition read?
The inhibition was 39.9% (active).

Which inhibition does the source give for `Fc1ccccc1/C=C1\CCCC2=C1Nc1ncnn1C2c1ccccc1F` (configuration not stated) here?
Its inhibition is 26.4%.

For `COc1cc([N+](=O)[O-])ccc1NC(=O)COC(=O)CCOc1ccc(C)cc1`, which inhibition is on record?
The inhibition was 43.4% (active).

With `Cc1nn2c(c1-c1ccccc1)N=C(c1ccco1)CC2c1ccccc1` (configuration not stated) as the compound, how does the inhibition read?
The inhibition was -19.4%.

With `OC(CNCC1CCCO1)Cn1c2ccc(Br)cc2c2cc(Br)ccc21` (configuration not stated) as the compound, how does the inhibition read?
Its inhibition is 51.4% (active).

For `Cc1ccc(-c2cn3cc(C)ccc3n2)cc1`, which inhibition is on record?
The inhibition was 67% (active).

For `COc1ccc(NC(=O)/C(Cl)=C(/Cl)S(=O)Cc2ccc(C)cc2)cn1` (configuration not stated), which inhibition is on record?
The inhibition was 88% (active).

For `COc1ccc2[nH]cc(/C=C(/C#N)S(=O)(=O)c3ccccc3)c2c1`, which inhibition is on record?
Its inhibition is 38% (active).

With `COc1ccc2c(c1)cc1n2CCN=C1NN` as the compound, how does the inhibition read?
The inhibition was 51.4% (active).

For `O=C(O)c1ccc(N/N=C/c2cn(-c3ccccc3)nc2-c2cccs2)cc1`, which inhibition is on record?
The inhibition was 64.8% (active).

Which inhibition does the source give for `CN(C)c1ccnc2sc(C(=O)c3ccccc3)c(N)c12` here?
The inhibition was 25.4%.

With `CN(C)CCCN(C(=O)c1ccc(S(=O)(=O)N2CCCc3ccccc32)cc1)c1nc2ccc(F)cc2s1` as the compound, how does the inhibition read?
The inhibition was 41.4% (active).

With `Cc1nc(-c2ccc(NC(=O)c3cccs3)cc2)cs1` as the compound, how does the inhibition read?
Its inhibition is -32.7%.

For `COc1ccc(Cn2c(-c3ccc(Cl)cc3)c[n+]3ccccc23)cc1`, which inhibition is on record?
Its inhibition is 34.7% (active).

Which inhibition does the source give for `Cc1ccc(C(=O)COc2cccc(NC(=O)c3ccco3)c2)cc1` here?
The inhibition was 53.1% (active).

Which inhibition does the source give for `O=Cc1c(N2CCN(c3cccc(Cl)c3)CC2)nc2ccccn2c1=O` here?
The inhibition was 17.8%.

With `Cc1cccc(/C(N)=N/OC(=O)c2ccccc2Cl)c1` as the compound, how does the inhibition read?
The inhibition was 77.7% (active).

Which inhibition does the source give for `Cc1nc(-c2ccc(Cl)cc2)sc1C(=O)CBr` here?
The inhibition was 52.6% (active).

Which inhibition does the source give for `CC(/C=N/NC(=O)c1cc(-c2ccc3ccccc3c2)n[nH]1)=C\c1ccco1` here?
The inhibition was 42.5% (active).

Which inhibition does the source give for `Fc1cccc(Cl)c1CSc1ccc(-c2ccco2)nn1` here?
The inhibition was 35.9% (active).

With `O=C(Nc1ccccc1Cl)/C(Cl)=C(\Cl)S(=O)c1ccccc1` (configuration not stated) as the compound, how does the inhibition read?
The inhibition was 89.6% (active).

For `O=C(Oc1ccc(F)cc1)N1CCOCC1`, which inhibition is on record?
The inhibition was -0.9%.

For `O=C(Nc1cccc(Cl)c1)C1CCCN(c2cnccn2)C1` (configuration not stated), which inhibition is on record?
Its inhibition is 5.7%.

With `Cc1ccc2nc(-c3ccc(SCC(=O)Nc4cc(C)on4)nc3)[nH]c2c1` as the compound, how does the inhibition read?
The inhibition was 2.7%.

Which inhibition does the source give for `O=[N+]([O-])c1cccc(Nc2c3ccccc3nc3ccccc23)c1` here?
Its inhibition is 21.6%.

For `C/C(=N/NC(=S)Nc1ccccc1)c1ccc2c(c1)OCO2`, which inhibition is on record?
Its inhibition is 38.8% (active).
